Measurements as given in the OligoGym collection.

biological target: PLEKHN1; test: pooled miR-30 sensor sort-seq; sequence = guide strand; conditions: shRNA
Also: reference of the scale not given here.

| Sequence | sensor-assay potency score (higher = more potent) |
| --- | --- |
| TTCTCCTCCAGGTTGATGTGGA | -0.466 |
| TTGAACACACTCAGGAATGGCT | -0.516 |
| TCCAGGTCCAGGATGTCCGTGC | -1.12 |
| TCGCTGGTTCTCCAGGTCCAGG | -2 |
| TAGCTGGCGCACACCACGCGGA | -1.23 |
| TAGTGGAAGAGCTTGTTGGCGG | -0.587 |
| TGAAATGTGAGTCCTTCCGAGC | -1.13 |
| TAGCAGTCGCTGACATCCTGGC | -0.66 |

biological target: PLK1S1; test: as above; conditions: shRNA

| Sequence | sensor-assay potency score (higher = more potent) |
| --- | --- |
| TAGATGAAAAACTAGCTTCCGA | -0.0275 |
| TTGGTTTCGAGTATGAGCCTTC | 0.232 |
| TATTTCAGCTTAACTCTGCATG | -0.461 |
| TATTCTGAAACTGGTATCGGAG | -0.809 |
| TTGTACTACACAGCTGTCTGTC | -0.193 |
| TTCAGATTCACATATTTCCTTC | -0.129 |
| TTTGAGCATAGCATCTTCTTAA | -0.677 |
| TATTCCACTATTGTCATTCAGA | -0.697 |
| TAGTTTTACATATTTCAGCTTA | -0.42 |
| TTTGTCTCGAATGCACCGCTGC | -0.55 |
| TTGAGTCTCATATTCGAGCTTC | 0.47 |
